Of roughly 7,900 targets only a part is listed; those with a hit were picked by preference. About 0.6% of all pairs of compound and target were hits.
Each compound was assayed against AAGAB (UniProt Q6PD74) (assay: log2 fold change, soluble protein after heating vs DMSO (PISA); higher = thermal stabilisation; K562 cells, 10 uM, 30 min; active = over 0.2 and 3.5 SD of the protein, either way, in both replicates (recomputed)).
Sequence of AAGAB (Q6PD74 whole entry, looked up): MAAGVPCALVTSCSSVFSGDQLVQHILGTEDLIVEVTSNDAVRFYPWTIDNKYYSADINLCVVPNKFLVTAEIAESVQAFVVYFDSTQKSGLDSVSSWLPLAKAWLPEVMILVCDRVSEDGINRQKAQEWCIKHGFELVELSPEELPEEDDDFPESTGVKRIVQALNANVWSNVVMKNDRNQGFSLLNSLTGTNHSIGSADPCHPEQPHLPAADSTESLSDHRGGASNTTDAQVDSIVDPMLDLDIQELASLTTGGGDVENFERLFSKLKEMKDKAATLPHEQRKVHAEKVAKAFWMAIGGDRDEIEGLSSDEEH
Procedure, shortened: (§1)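 K562 cells at 2×10^6 cells/mL were given 10 μM compound for 30 min. Aliquots then went through 3 min of heating across 48°C-58°C, were pooled, and were extracted in PBS with 0.5% NP-40 at 4°C, and the supernatant after 21,000xg for 90 min was quantified by TMTpro 16plex LC-MS/MS with channel sums equalised. Thermal stability relative to control samples, from duplicates, is given as log2 fold change.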
With `CC[C@@H]1C(=O)N(C)c2cnc(Nc3ccc(C(=O)N[C@H]4CC[C@H](N5CCN(CC6CC6)CC5)CC4)cc3OC)nc2N1C(C)C` [volasertib] the log2 fold change was -0.551 (active). `Cn1cncc1[C@@](N)(c1ccc(Cl)cc1)c1ccc2c(c1)c(-c1cccc(Cl)c1)cc(=O)n2C` [tipifarnib] was tested, and the log2 fold change was -0.031 (inactive). In the case of `CCn1c(C(=O)N(C2CC2)C2CC2)cc2c3c(ncn3C)c(Nc3cc(C)n(C)n3)nc21`, the log2 fold change was 0.073 (inactive). `CS(=O)(=O)c1ccc(-c2cnc(N)c(C(=O)Nc3ccccc3)n2)cc1` was tested, and the log2 fold change was 0.097 (inactive). With `O=C(Nc1cccc(Nc2ncc(Br)c(NCCc3cnc[nH]3)n2)c1)N1CCCC1` the log2 fold change was 0.067 (inactive). `CN1CCC(CNc2ccc3ncc(-c4cccc(OC(F)(F)F)c4)n3n2)CC1` was tested, and the log2 fold change was -0.228 (inactive). With `Cc1ccc(Sc2cncc3sc(C(N)=O)cc23)cc1` the log2 fold change was -0.012 (inactive). `CCCS(=O)(=O)Nc1ccc(F)c(C(=O)c2c[nH]c3ncc(Cl)cc23)c1F` was tested, and the log2 fold change was 0.144 (inactive). For `Fc1ccc(Cl)cc1-c1nc(Nc2ccncc2)c2nccnc2n1`, the log2 fold change was 0.079 (inactive). For `CC[C@H](C)n1cc(C)c2c(C(=O)NCc3c(C)cc(C)[nH]c3=O)cc(-c3ccc(N4CCNCC4)nc3)cc21`, the log2 fold change was 0.058 (inactive). For `CC[C@H](C)[C@H](NC(=O)[C@H]([C@@H](C)CC)N(C)C(C)=O)C(=O)N[C@H](C(=O)N[C@@H](CC(C)C)C(=O)[C@@]1(C)CO1)[C@@H](C)O` [epoxomicin], the log2 fold change was 0.006 (inactive). In the case of `Cc1cc(Nc2cc(CN3CCOCC3)c3nc(C)c(Cc4ccc(Cl)cc4F)n3n2)n[nH]1` [gandotinib], the log2 fold change was -0.026 (inactive). With `CC(C)C[C@@H](C=O)NC(=O)[C@H](CC(C)C)NC(=O)[C@H](CC(C)C)NC(=O)OCc1ccccc1` the log2 fold change was 0 (inactive). For `Cc1ccc(-n2nc(C(C)(C)C)cc2NC(=O)Nc2ccc(OCCN3CCOCC3)c3ccccc23)cc1` [doramapimod], the log2 fold change was 0.017 (inactive). `NC(=O)c1cnc(N[C@@H]2CCCC[C@@H]2N)nc1Nc1cccc(-n2nccn2)c1` was tested, and the log2 fold change was -0.028 (inactive). `O=C1c2ccccc2-c2n[nH]c3cccc1c23` was tested, and the log2 fold change was 0.01 (inactive). With `Cc1ncc(-c2ccnc(Nc3ccc(S(C)(=O)=O)cc3)n2)n1C(C)C` the log2 fold change was 0.008 (inactive). In the case of `O=C(Nc1nc2ccccc2n1CCN1CCOCC1)c1cccc([N+](=O)[O-])c1` [IRAK-1-4 Inhibitor I], the log2 fold change was -0.016 (inactive). `NC1(Cc2ccc(Cl)cc2)CCN(c2ncnc3[nH]ccc23)CC1` was tested, and the log2 fold change was 0.054 (inactive). With `CC(=O)c1cnc2ccc(-c3cc(Cl)c(O)c(Cl)c3)nc2c1N[C@H]1CC[C@H](CN(C)C)CC1` the log2 fold change was 0.077 (inactive).

Each compound was assayed against AAK1 (UniProt A0A096LP25) in the same assay as above.
Procedure, shortened: as §1
For `NC(=O)c1ccc2nc(-c3ccc(Oc4ccc(Cl)cc4)cc3)[nH]c2c1`, the log2 fold change was 0.02 (inactive). `FC(F)(F)c1ccc(/C=C/c2nc(COc3ccc(CCCCn4ccnn4)cc3)co2)cc1` [mubritinib] was tested, and the log2 fold change was -0.124 (inactive). For `Cn1c2cc(S(C)=O)sc2c2cnn(Cc3cccc(N)c3)c(=O)c21` (stereo not given), the log2 fold change was -0.073 (inactive). With `C[C@@H](N)c1ccc(C(=O)Nc2ccnc3[nH]ccc23)cc1` the log2 fold change was 0.365 (inactive). With `Oc1cc(-c2nc(-c3ccccc3)[nH]c2-c2ccncc2)ccc1Cl` the log2 fold change was 0.017 (inactive). For `CC1=C(C(=O)Nc2cc3cn[nH]c3cc2F)C(c2ccc(C(F)(F)F)cc2)CC(=O)N1` (stereo not given), the log2 fold change was -0.113 (inactive). In the case of `COC(=O)[C@H](CCSC)NC(=O)c1ccc(NC[C@@H](N)CS)cc1-c1ccccc1`, the log2 fold change was 0.023 (inactive). For `CC(C)c1cnn2c(NCc3ccccc3)cc(NCCCCCCN)nc12`, the log2 fold change was -0.145 (inactive). With `CO[C@H]1C[C@@H]2CC[C@@H](C)[C@@](O)(O2)C(=O)C(=O)N2CCCC[C@H]2C(=O)O[C@H]([C@H](C)C[C@@H]2CC[C@H](n3cnnn3)[C@H](OC)C2)CC(=O)[C@H](C)/C=C(\C)[C@@H](O)[C@@H](OC)C(=O)[C@H](C)C[C@H](C)/C=C/C=C/C=C/1C` [zotarolimus] the log2 fold change was -0.095 (inactive). In the case of `CCn1c(C(=O)N(C2CC2)C2CC2)cc2c3c(ncn3C)c(Nc3cc(C)n(C)n3)nc21`, the log2 fold change was -0.041 (inactive). In the case of `CS(=O)(=O)c1ccc(-c2cnc(N)c(C(=O)Nc3ccccc3)n2)cc1`, the log2 fold change was 0.138 (inactive). In the case of `O=C(Nc1cccc(Nc2ncc(Br)c(NCCc3cnc[nH]3)n2)c1)N1CCCC1`, the log2 fold change was 0.255 (inactive). With `CN1CCC(CNc2ccc3ncc(-c4cccc(OC(F)(F)F)c4)n3n2)CC1` the log2 fold change was 0.332 (inactive). For `Fc1ccc(Cl)cc1-c1nc(Nc2ccncc2)c2nccnc2n1`, the log2 fold change was -0.027 (inactive). With `CC[C@H](C)n1cc(C)c2c(C(=O)NCc3c(C)cc(C)[nH]c3=O)cc(-c3ccc(N4CCNCC4)nc3)cc21` the log2 fold change was -0.005 (inactive). `CC[C@H](C)[C@H](NC(=O)[C@H]([C@@H](C)CC)N(C)C(C)=O)C(=O)N[C@H](C(=O)N[C@@H](CC(C)C)C(=O)[C@@]1(C)CO1)[C@@H](C)O` [epoxomicin] was tested, and the log2 fold change was -0.098 (inactive). In the case of `Cc1cc(Nc2cc(CN3CCOCC3)c3nc(C)c(Cc4ccc(Cl)cc4F)n3n2)n[nH]1` [gandotinib], the log2 fold change was 0.103 (inactive). In the case of `CC(C)C[C@@H](C=O)NC(=O)[C@H](CC(C)C)NC(=O)[C@H](CC(C)C)NC(=O)OCc1ccccc1`, the log2 fold change was 0.065 (inactive). For `Cc1ccc(-n2nc(C(C)(C)C)cc2NC(=O)Nc2ccc(OCCN3CCOCC3)c3ccccc23)cc1` [doramapimod], the log2 fold change was -0.013 (inactive). With `NC(=O)c1cnc(N[C@@H]2CCCC[C@@H]2N)nc1Nc1cccc(-n2nccn2)c1` the log2 fold change was 0.048 (inactive). With `O=C1c2ccccc2-c2n[nH]c3cccc1c23` the log2 fold change was 0.254 (inactive). For `Cc1ncc(-c2ccnc(Nc3ccc(S(C)(=O)=O)cc3)n2)n1C(C)C`, the log2 fold change was 0.028 (inactive). In the case of `O=C(Nc1nc2ccccc2n1CCN1CCOCC1)c1cccc([N+](=O)[O-])c1` [IRAK-1-4 Inhibitor I], the log2 fold change was -0.063 (inactive). In the case of `NC1(Cc2ccc(Cl)cc2)CCN(c2ncnc3[nH]ccc23)CC1`, the log2 fold change was 0 (inactive). `CC(=O)c1cnc2ccc(-c3cc(Cl)c(O)c(Cl)c3)nc2c1N[C@H]1CC[C@H](CN(C)C)CC1` was tested, and the log2 fold change was 0.319 (inactive).
